# Data: PubChem BioAssay (NCI)
# Compounds without any hit were thinned out: in the full panel of roughly 83,000, 20% have a hit.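 How to read the values: 0–100, growth inhibition (40 = 60% inhibited); 0, no net growth; -100 to 0, cell death (-40 = 40% of starting cells died; -100 = all dead).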 Values without a mark were called inactive. Activity calls are given as the source filed them. How the source made its calls: active means growth percent below 10; inactive means the rest.
# Columns and labels:
# Experiment in all cases: NCI-60 one-dose screen, 48 h (100 = growth as untreated, 0 = no growth, -100 = all killed)
# Details in all cases: 10 µM unless noted
# [1] = test system: NCI-H23 lung
# [2] = test system: NCI-H226 lung
# [3] = test system: NCI-H322M lung
# [4] = test system: HOP-62 NSCLC
# [5] = test system: HOP-92 NSCLC
# [6] = test system: NCI-H522 lung
# [7] = test system: A549/ATCC NSCLC
# [8] = test system: 786-0 renal
# [9] = test system: COLO 205 colon
# [10] = test system: NCI-H460 lung
SMILES,growth [1],growth [2],growth [3],growth [4],growth [5],growth [6],growth [7],growth [8],growth [9],growth [10]
CN1CCN(c2ccc3c(c2)nc(NNC(=O)c2cnccn2)c2cccn23)CC1,1.16% (active),-7.98% (active),27.7%,-24.4% (active),-29.3% (active),-16.7% (active),0.0581% (active),-95.5% (active),-64% (active),
COc1ccc(-c2nc(SC(C)C)nc(NCCc3c[nH]c4ccccc34)c2C#N)cc1,45.6%,40.8%,87.7%,51.5%,39%,35.8%,47.1%,30.3%,45.7%,
CSc1ccccc1NC(=O)c1ccc2nnn(/C(C#N)=C/c3ccccn3)c2c1,-96.6% (active),-94.6% (active),40.5%,6.29% (active),-80.8% (active),-96.4% (active),-27.2% (active),-98.5% (active),-83.1% (active),
O=C(Nc1ccccc1)N1CCN(c2cc(-c3cn(-c4ccccc4)nc3-c3cccc(O)c3)ccn2)CC1,71%,75.4%,104%,80.8%,,74.1%,53.9%,94.6%,45.1%,70%
COc1cc2c(c(OC)c1OC)C(=O)CC(c1cccc(NC(=O)[C@@H](N)CC(C)C)c1)O2 (some centres undefined),102%,,111%,99%,80.2%,90%,93.1%,96.4%,118%,106%
C=C1CC[C@@H]2[C@]3(C)COC(c4cn[nH]c4-c4ccc(Br)cc4)O[C@@H]3CC[C@@]2(C)[C@@H]1C/C=C1/C(=O)OCC1O (some centres undefined),-86.1% (active),-83.3% (active),,-46.1% (active),,-57.5% (active),-30.5% (active),-95.5% (active),-54.6% (active),-82.3% (active)
CCCCSc1nc(NCCc2c[nH]c3ccccc23)c(C#N)c(-c2ccc(F)cc2)n1,82.3%,,86.3%,68.5%,,69%,74.5%,71.8%,57.8%,25.7%
COc1cc(C2CC(c3cc(OC)c(OC)c(OC)c3)=NN2C(C)=O)ccc1OCc1ccc(F)cc1 (centres undefined),56.7%,,66.1%,74.2%,17.3%,42.1%,50.8%,57.8%,58.5%,49%
O=c1cc(-c2ccccc2)oc2cc(OCCCC[P+](c3ccccc3)(c3ccccc3)c3ccccc3)cc(O)c12,-93% (active),-29% (active),,-63.6% (active),,-81.9% (active),-56% (active),-69.5% (active),-56.3% (active),-75.8% (active)
CCN(CC)C(=O)N/C(N)=N/c1nc2ccccc2s1,34.5%,,81.4%,68.9%,72.2%,51.2%,62.9%,63.2%,86.4%,67%
OCC1(CCCc2ccccc2)CCCN(c2nccc3ccccc23)C1 (centres undefined),14.9%,37.7%,,,,22.9%,39.7%,45.4%,10.4%,34%
COc1ccc(C(=O)/C=C/c2ccc(OCc3ccc(F)cc3)c(OC)c2)cc1OC,26.5%,,7.43% (active),26.6%,-14.8% (active),2.98% (active),11.9%,37.4%,29.9%,14.8%
Cc1nc(Nc2ncc(C(=O)Nc3c(C)cccc3Cl)s2)cc(N2CCN(CCCNC(=O)COc3ccc(C4CCC(=O)NC4=O)cc3)CC2)n1 (centres undefined),68.8%,,20.8%,35.4%,,17%,33.4%,14.4%,10.3%,95.8%
O=C1CCCc2cc(OCC(=O)N3CCCCC3)ccc2N1,105%,,116%,105%,,108%,113%,116%,117%,115%
CC(=O)N1CCN(Cc2ccc3c(NNC(=O)c4cnccn4)nc4cc(F)ccc4n23)CC1,34.3%,,32.7%,15.4%,56.1%,57.2%,25.4%,0.0554% (active),9.92% (active),9.64% (active)
CC(=O)Nc1cccc(Nc2nc(N[C@H]3CCCc4ccccc43)c3ccccc3n2)c1,104%,,103%,102%,110%,97.5%,104%,106%,109%,104%
N#Cc1c(-c2cccc(O)c2O)cc(-c2ccc3ccccc3c2)[nH]c1=O,52.1%,,72.7%,49.2%,28%,51.3%,84.9%,64.1%,84%,41.7%
COc1cc2c(c(OC)c1OC)C(=O)CC(c1cccc(NC(=O)c3cccc(NC(=O)[C@H](C)NC(=O)OC(C)(C)C)c3)c1)O2 (some centres undefined),70.4%,53.1%,,73.6%,,21%,59.9%,86.4%,81.8%,76.1%
O=S(=O)(Nc1cccc(-n2cnc3cc(-c4ccc(O)cc4)ccc32)c1)C1CC1,38.5%,,55.3%,,87.9%,14.4%,37.7%,40.1%,25.8%,15.8%
C=C1CC[C@@H]2[C@]3(C)COC(c4ccco4)O[C@@H]3CC[C@@]2(C)[C@@H]1C/C=C1/C(=O)OCC1OC(C)=O (some centres undefined),61.6%,0.912% (active),,66.5%,37.9%,-29.9% (active),38.7%,3.41% (active),48.6%,37.6%
COc1c(F)ccc(C(=O)Nc2ccc3nc(NC(=O)C4CCCN(S(=O)(=O)c5ccc(Br)s5)C4)sc3c2)c1F (centres undefined),82.7%,75.1%,,,,74.2%,79.7%,61.5%,,86.5%
N#Cc1c(-c2ccccc2Cl)cc(-c2c[nH]c3ccccc23)[nH]c1=O,69.9%,,72.9%,67.2%,44.9%,70.8%,77.5%,68.8%,114%,65.9%
CC(=O)Oc1ccccc1C(=O)[Se]CC(=O)Nc1cccc(C(F)(F)F)c1,-50.9% (active),,-16.5% (active),-61.1% (active),-60.3% (active),-30.4% (active),-61.3% (active),-14.7% (active),19.7%,0.365% (active)
CC(=O)Nc1ccc(C(=O)NC(=S)Nc2ccc(S(N)(=O)=O)cc2)cc1,94.4%,,92.4%,90.8%,95.4%,73.7%,99.2%,95.5%,105%,102%
CCN1C(=O)/C(=N\N=C(/C)c2ccc3c(c2)Nc2ccccc2S3)c2cc(Cl)ccc21,50.4%,66.7%,,92.9%,29.8%,54%,49.8%,75%,89.8%,
O=C(NN1C(=O)/C(=C/C=C/c2ccc([N+](=O)[O-])o2)SC1=S)c1cccc(O)c1,-89% (active),,-66.9% (active),-73.5% (active),,-96.6% (active),-67.4% (active),-91.5% (active),-79.7% (active),-49.3% (active)
O=C(O)c1cccc(-c2ccc(/C=N/NC(=O)c3[nH]c4ccc(Br)cc4c3-c3ccccc3)s2)c1,26.4%,,58.8%,53.2%,60.3%,0.263% (active),68.9%,50.9%,101%,42.9%
Cc1ccc2c(N)c(C(=O)Nc3ccc(OC(F)(F)F)cc3)sc2n1,47.6%,,82.5%,68.4%,59.1%,66.7%,75.7%,97.5%,92.4%,77.8%
Cn1cc(NC(=O)c2cc(NC(=O)c3ccc(C#Cc4ccccc4)cc3)cn2C)cc1C(=O)NCCCN1CCOCC1,58.9%,,81%,85.4%,-11.5% (active),-52.2% (active),33.3%,-4.75% (active),,-15.3% (active)
COc1ccc(NC(=O)Cn2c(O)c(N=Nc3ccc(S(N)(=O)=O)cc3)c3ccccc32)cc1,10.5%,39.8%,,8.57% (active),,66.6%,24.6%,-25.3% (active),58.5%,21.3%
